PubChem BioAssay AID1259421 (Broad Institute, 2018)
Several values for one entry are separate records, joined by “and”; a condition that tells them apart may be missing. Equal entries are not always repeated. Hit rate of the full screen: of about 6,400 compounds, about 610 (9.5%) were called active. No stated cut-off is given here; in the data, active means activity change below about -70%; inconclusive means no clear call, values can overlap the other calls; inactive means above that. What follows is part of a selection rich in actives, with near analogues and random picks from the rest. The source holds several records for some structures; these can differ, active in one and inactive in another. *1 amine or outer side, *2 acyl side, *3 side chain or, on linkers, in order; H or OH if unused. Where a SMILES comes first, the peptide text is derived from it. [ ]: non-standard residue; d: D form. LeuΨ(S-CHOHCH2)Ala = CC(C)C[C@H](N[*:1])[C@@H](O)C[C@@H](C)C(=O)[*:2]

Test: T. gondii ME49Luc in HeLa cells, luciferase assay, 72 h, no IFN-y (AID 1259421)
Conditions: stronger effect = lower value, concentration not given here

SMILES | activity change, negative = inhibition
CCC(=O)OCC(=O)[C@@]1(OC(=O)CC)[C@@H](C)C[C@H]2[C@@H]3CCC4=CC(=O)C=C[C@]4(C)[C@@]3(Cl)[C@@H](O)C[C@@]21C | -74.6% (active) and -1.83% (inactive)
COc1c/c(=C2\C=c3ccccc3=N2)[nH]/c1=C\c1[nH]c(C)cc1C | -83.5% (active)
NCCCCNS(=O)(=O)c1ccc2c(Cl)cccc2c1 | 2.08% (inactive)
O=C(Nc1ccccc1)C12CC1/C(=N\O)c1ccccc1O2 (configuration not stated) | 7.7% (inactive) and 0.127% (inactive)
CC(=O)Nc1cccc(-n2c(=O)n(C3CC3)c(=O)c3c(Nc4ccc(I)cc4F)n(C)c(=O)c(C)c32)c1 | 19.3% (inactive)
COc1c2ccoc2nc2c(OC)c(OCC(O)C(C)(C)O)ccc12 (configuration not stated) | 7.33% (inactive)
CNC(=O)c1ccccc1Nc1nc(Nc2ccc3c(c2OC)CCC[C@H](N2CCN(CCO)CC2)C3)ncc1Cl | -74.8% (active)
CCC(C)[C@H]1O[C@]2(C=C[C@@H]1C)C[C@@H]1C[C@@H](C/C=C(\C)[C@@H](OC3C[C@H](OC)C(O[C@H]4C[C@H](OC)[C@@H](NC(C)=O)[C@H](C)O4)[C@H](C)O3)[C@@H](C)/C=C/C=C3\CO[C@@H]4[C@H](O)C(C)=C[C@@H](C(=O)O1)[C@]34O)O2 (some centres not stated) | -6.74% (inactive)
COC(=O)[C@H](Cc1ccccc1)NC(=O)[C@@H](N)CC(=O)O (H-Asp-Phe-OMe) | 0.919% (inactive)
CC1=C(SCCO)C(=O)c2ccccc2C1=O | 29.8% (inactive)
COc1cc2ncnc(Nc3ccc(Cl)cc3F)c2cc1OC | -68.4% (inactive) and -67% (inactive)
Oc1cc2c(c(Cl)c1O)CCNC[C@@H]2c1ccccc1 | -18.1% (inactive)
O=S(=O)(NCCNC/C=C/c1ccc(Br)cc1)c1cccc2cnccc12 | 4.5% (inactive) and -8.12% (inactive)
O=C(O)c1ccc(-c2c[nH]c3ncc(-c4ccccc4)cc23)cc1C1CCCC1 | -82.2% (active)
N[C@@H](CC(=O)Nc1ccc(Oc2cc(F)c(F)cc2Br)cc1)C(=O)O | 7.4% (inactive)
CC(C)(C)c1[nH]cnc1/C=c1\[nH]c(=O)/c(=C/c2ccccc2)[nH]c1=O | -85.5% (active)
O=C1Nc2cc(Cl)ccc2Oc2ccccc21 | 13.7% (inactive)
CC[C@H](Nc1ncnc2nc[nH]c12)c1nc2cccc(F)c2c(=O)n1-c1ccccc1 | 0.609% (inactive)
C#C[C@]1(O)CCC2C3CCC4=CC(=O)CCC4C3C(=C)CC21CC (some centres not stated) | 16.2% (inactive)
COC1C(O)C(CO)OC1n1cnc2c(NC3CCCCC3)ncnc21 (configuration not stated) | 10.5% (inactive)
O=C(NOCC(O)CO)c1cc(Br)c(F)c(F)c1Nc1ccc(I)cc1F (configuration not stated) | 8.99% (inactive)
COc1cc2c(Nc3ccc(NC(=O)c4ccccc4)cc3)ncnc2cc1OCCCN1CCOCC1 | -50.7% (inactive) and -23.3% (inactive)
O=C(O)CCc1cc(C(=O)c2ccc(OC3CCCC3)cc2O)ccc1OCc1ccc2c(=O)[nH]oc2c1 | 6.19% (inactive)
O=C(O)c1cc2occc2[nH]1 | 12% (inactive)
O=C(CCc1ccc(O)cc1)c1c(O)cc(O)cc1O[C@@H]1O[C@H](CO)[C@@H](O)[C@H](O)[C@@H]1O | 6% (inactive)
Oc1ccc(Cl)c2cccnc12 | 17.5% (inactive) and 6.79% (inactive)

SMILES | activity change, negative = inhibition
CCCNC(C)C(=O)Nc1ccccc1C (configuration not stated) | 37.2% (inactive) and -79.6% (active)
CC(=O)c1c(O)c(C)c(O)c2c1OC1=CC(=O)C(C(C)=O)C(=O)[C@@]12C (some centres not stated) | 16.8% (inactive)
Cc1c[nH]c2ccccc12 | -2.35% (inactive)
CNCC(=O)O | -1.68% (inactive)
CC(C)N=C(N)/N=C(\N)Nc1ccc(Cl)cc1 | 13.8% (inactive) and 11.1% (inactive)
O=C1[C@@H]2[C@H]3CC[C@H](C3)[C@@H]2C(=O)N1CCCCN1CCN(c2ncccn2)CC1 | 8.23% (inactive)
COc1cccc2c1C(=O)c1c(O)c3c(c(O)c1C2=O)C[C@@](O)(C(=O)CO)C[C@@H]3O[C@H]1C[C@H](N)[C@@H](O)[C@H](C)O1 | -80.9% (active)
Cc1onc(-c2ccccc2)c1C(=O)N[C@@H]1C(=O)N2[C@@H](C(=O)O)C(C)(C)S[C@@H]12 | 3.42% (inactive)
CCCC(CCC)C(=O)Nc1ccn([C@@H]2O[C@H](CO)[C@@H](O)C2(F)F)c(=O)n1 | -1.71% (inactive)
COc1cc([C@@H]2c3cc4c(cc3C(O[C@@H]3O[C@@H]5CO[C@@H](c6cccs6)OC5[C@H](O)[C@H]3O)C3COC(=O)[C@@H]32)OCO4)cc(OC)c1O (some centres not stated) | -79.4% (active)
Clc1cccc(C=NC=Nc2cccc(Cl)c2)c1 | -3.22% (inactive)
CO[C@H]1C=CO[C@@]2(C)Oc3c(C)c(O)c4c(O)c(c5c(nc6cc(C)ccn65)c4c3C2=O)NC(=O)/C(C)=C\C=C[C@H](C)[C@H](O)[C@@H](C)[C@@H](O)[C@@H](C)[C@H](OC(C)=O)[C@@H]1C | -17.3% (inactive)
CCCCCN(CCCOC)C(=O)[C@@H](CCC(=O)O)NC(=O)c1ccc(Cl)c(Cl)c1 | 5.05% (inactive)
CCS(=O)(=O)N(C)[C@H]1c2cc(C#N)ccc2OC(C)(C)[C@@H]1O (racemic) | 9.6% (inactive)
C[N+]1(C)[C@@H]2CC(OC(=O)[C@H](CO)c3ccccc3)C[C@H]1[C@@H]1O[C@@H]12 (some centres not stated) | 10.8% (inactive)
COCCOc1ccc2c(c1)ncn2-c1ccc2cccc(N3CCC(N)CC3)c2n1 | -89.9% (active)
CC(C)(C)Sc1c(CC(C)(C)C(=O)O)n(Cc2ccc(Cl)cc2)c2ccc(OCc3ccc4ccccc4n3)cc12 | 12.6% (inactive)
C=CC(=O)Nc1ccc2ncnc(Nc3ccc(OCc4cccc(F)c4)c(Cl)c3)c2c1 | -52.5% (inactive)
CN(C)c1cc(NC(=O)CNC(C)(C)C)c(O)c2c1C[C@H]1C[C@H]3[C@H](N(C)C)C(=O)C(C(N)=O)C(=O)[C@@]3(O)C(=O)C1C2=O (some centres not stated) | 5.81% (inactive)
NCC(=O)Nc1ccc(-n2nc(C(F)(F)F)cc2-c2ccc3c(ccc4ccccc43)c2)cc1 | -75.5% (active)
CCOC(=O)[C@H]1O[C@@H]1C(=O)N[C@@H](CC(C)C)C(=O)NCCC(C)C | 12.9% (inactive) and 2.41% (inactive)
CC1(C)C(=O)NC2=C1C(=O)C(=O)c1ccccc12 | -90% (active)
O/N=C/c1cc[n+](COC[n+]2ccc(/C=N/O)cc2)cc1 | 8.88% (inactive)
CC1(C)CC1C(=O)N/C(=C\CCCCSCC(N)C(=O)O)C(=O)O (configuration not stated) | 8.4% (inactive)
O=C(NCc1ccccc1)c1csc(Nc2ccncn2)n1 | -56.6% (inactive)
Cn1c(=O)n(-c2ccc(C(C)(C)C#N)cc2)c2c3cc(-c4cnc5ccccc5c4)ccc3ncc21 | 13.4% (inactive)

SMILES | activity change, negative = inhibition
O=C(O)C[C@H](O)C[C@H](O)/C=C/c1c(C2CC2)nc2ccccc2c1-c1ccc(F)cc1 | -31.6% (inactive) and 2.61% (inactive)
Cc1cn([C@@H]2C[C@@H](O)[C@H](CO)O2)c(=O)[nH]c1=O | -2.77% (inactive)
COc1ccc(CNC(=O)c2cc(-c3cncc(C)c3)ncc2-c2nccs2)nc1OC | 3.2% (inactive)
CCCCOc1c(C(=O)c2c(F)cc(C)cc2F)cnc2n[nH]cc12 | -88.2% (active)
Nc1nccc(Oc2ccc(NC(=O)c3c[nH]cc(-c4ccc(F)cc4)c3=O)cc2F)c1Cl | -76.8% (active)
C=CC(=O)Nc1ccccc1 | -0.419% (inactive)
O=c1cc(-c2ccc(O)cc2)oc2cc(O[C@@H]3O[C@H](CO)[C@@H](O)[C@H](O)[C@H]3O[C@@H]3OC[C@](O)(CO)[C@H]3O)cc(O)c12 | -2.43% (inactive)
COc1ccc2c(OCc3nnc4ccc(-c5ccccc5)nn34)ccnc2c1 | 4.78% (inactive)
Cc1cc(O)c(C=O)c2c1C(=O)Oc1c(C)c(O)c3c(c1O2)C(O)OC3=O (configuration not stated) | -75.6% (active)
C[C@]12CC[C@@H]3c4ccc(O)cc4CC[C@H]3[C@@H]1C[C@@H](O)[C@@H]2O | -0.302% (inactive)
CCn1ccnc1CC1COc2ccccc2O1 (configuration not stated) | 16.5% (inactive) and 6.37% (inactive)
CS(=O)(=O)c1ccc(C(O)[C@H](CF)NC(=O)C(Cl)Cl)cc1 (some centres not stated) | -54.7% (inactive) and -27.8% (inactive)
CC1CC2C3CC(F)C4=CC(=O)C=CC4(C)C3(F)C(O)CC2(C)C1(CC(=O)CO)C(=O)SCF (configuration not stated) | -4.39% (inactive)
CCCN(CCc1cccs1)[C@H]1CCc2c(O)cccc2C1 | 10.9% (inactive)
CCCC(=O)Oc1ccc2[nH]c(C(=O)c3cc4ccccc4[nH]3)cc2c1 | 5.11% (inactive)
CC(C)C[C@H](NC(=O)[C@H](CC(N)=O)NC(=O)[C@@H](NC(=O)[C@@H](N)CCC(=O)O)C(C)C)[C@@H](O)C[C@@H](C)C(=O)N[C@@H](C)C(=O)N[C@@H](CCC(=O)O)C(=O)N[C@@H](Cc1ccccc1)C(=O)O (H-EVN[LeuΨ(S-CHOHCH2)Ala]AEF-OH) | 3.01% (inactive)
C=CC(C)(O)CCC=C(C)C (configuration not stated) | 11.3% (inactive)
Nc1nc(N)c([NH2+][O-])c(OCC2CCCCC2)n1 | 6.35% (inactive)
NCCCCCCNS(=O)(=O)c1cccc2ccccc12 | 3.17% (inactive)
Nc1nc(=O)n([C@H]2C[C@H](O)[C@@H](CO)O2)cc1F | -94.3% (active)
COc1ccc2c(c1OC)C(=O)OC2[C@H]1c2c(cc3c(c2OC)OCO3)CCN1C (some centres not stated) | 10.4% (inactive)
O=C(O)c1ccc(NC(=O)[C@H](Cc2ccc(O)cc2)NC(=O)c2ccccc2)cc1 | 10.1% (inactive)
CCOc1ccc(Cc2cc([C@@]34OC[C@@](CO)(O3)[C@@H](O)[C@H](O)[C@H]4O)ccc2Cl)cc1 | 12.2% (inactive)
CC#C[C@]1(O)CC[C@H]2[C@@H]3CCC4=CC(=O)CCC4=C3[C@@H](c3ccc(N(C)C)cc3)C[C@@]21C | -77.6% (active) and 19.9% (inactive)
CCOc1ccc(Nc2nc(-c3c(C)nc4ccccn34)cs2)cc1 | -74% (active)
